# Experimental data published in the supplement of paper PMC9023506.
# Structures can show the parent of a compound that is named as a salt.
# Tested on: Danio rerio larvae (5 dpf)
# Assay: startle response to 20-s acoustic pulses, difference vs DMSO (percentage points (treated minus DMSO)); higher = more of the behaviour than the DMSO vehicle control
# Details: 10 µM; exposure time: 3 h pre-incubation + 3 h imaging
# Method: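 5-dpf wild-type zebrafish larvae were imaged in 96-well plates. They were treated with 190 Tocris FDA-approved drugs at 10 µM (1 µl/ml DMSO) for 3 h before and 3 h during imaging at 28.5 °C, 48 larvae per drug. Automated image analysis gave % time moving and optomotor responses. Values are drug group mean minus DMSO vehicle mean (n=844), in percentage points, for 10 behaviours.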
row,SMILES,startle response to 20-s acoustic pulses
1,CCN(Cc1ccncc1)C(=O)C(CO)c1ccccc1 (stereo not given) [Tropicamide],-8.17
2,COC(=O)C1=C(C)NC(C)=C(C(=O)OC(C)C)C1c1cccc2nonc12 (stereo not given) [Isradipine],-10.3
3,COc1cc2nc(N3CCN(C(=O)C4COc5ccccc5O4)CC3)nc(N)c2cc1OC (stereo not given) [Doxazosin mesylate],7.2
4,CC(CCc1ccc(O)cc1)NCCc1ccc(O)c(O)c1 (stereo not given) [Dobutamine hydrochloride],2.42
5,CCCC1O[C@@H]2C[C@H]3[C@@H]4CCC5=CC(=O)C=C[C@]5(C)[C@H]4[C@@H](O)C[C@]3(C)[C@]2(C(=O)CO)O1 (stereo not given in full) [Budesonide],-5.65
6,Cc1nnc(C(C)C)n1C1C[C@H]2CC[C@@H](C1)N2CC[C@H](NC(=O)C1CCC(F)(F)CC1)c1ccccc1 (stereo in doubt) [Maraviroc],-4.61
7,CO[C@H]1/C=C/O[C@@]2(C)Oc3c(C)c(O)c4c(O)c(c5c(nc6cc(C)ccn65)c4c3C2=O)NC(=O)/C(C)=C\C=C\[C@H](C)[C@H](O)[C@@H](C)[C@@H](O)[C@@H](C)[C@H](OC(C)=O)[C@@H]1C [Rifaximin],2.34
8,CCc1c2c(nc3ccc(OC(=O)N4CCC(N5CCCCC5)CC4)cc13)-c1cc3c(c(=O)n1C2)COC(=O)[C@]3(O)CC,1.92
9,CC(C)(C)NC(=O)[C@@H]1C[C@@H]2CCCC[C@@H]2CN1C[C@@H](O)[C@H](Cc1ccccc1)NC(=O)[C@H](CC(N)=O)NC(=O)c1ccc2ccccc2n1 [Saquinavir mesylate],0.0193
10,CC(=O)O[C@H]1C(=O)[C@@]2(C)[C@H]([C@H](OC(=O)c3ccccc3)[C@]3(O)C[C@H](OC(=O)[C@H](O)[C@@H](NC(=O)c4ccccc4)c4ccccc4)C(C)=C1C3(C)C)[C@]1(OC(C)=O)CO[C@@H]1C[C@@H]2O [Taxol],-0.529
11,CC(C)(C(=O)c1cccnc1)c1cccnc1 [Metyrapone],3.51
12,COc1ccccc1OCCNCC(O)COc1cccc2[nH]c3ccccc3c12 (stereo not given) [Carvedilol],4.96
13,Cc1cccc(CN2CCN(C(c3ccccc3)c3ccc(Cl)cc3)CC2)c1 (stereo not given) [Meclizine dihydrochloride],-8.16
14,Cc1nc(Nc2ncc(C(=O)Nc3c(C)cccc3Cl)s2)cc(N2CCN(CCO)CC2)n1 [Dasatinib],0.79
15,C[C@]12CCC(=O)C=C1CC[C@@H]1[C@@H]2[C@@H](O)C[C@@]2(C)[C@H]1CC[C@]2(O)C(=O)CO [Hydrocortisone],0.897
16,CCN(CC)CCNC(=O)c1c(C)[nH]c(/C=C2\C(=O)Nc3ccc(F)cc32)c1C [Sunitinib malate],-2.32
17,CN1CCN(CCCN2c3ccccc3Sc3ccc(Cl)cc32)CC1 [Prochlorperazine dimaleate],-7.34
18,COc1c(C)c2c(c(O)c1C/C=C(\C)CCC(=O)O)C(=O)OC2 [Mycophenolic acid],2.15
19,COc1ccc(C[C@@H](C)NC[C@H](O)c2ccc(O)c(NC=O)c2)cc1 [Arformoterol tartrate],-9.44
20,CCc1ccc(CCOc2ccc(CC3SC(=O)NC3=O)cc2)nc1 (stereo not given) [Pioglitazone hydrochloride],-3.21

row,SMILES,startle response to 20-s acoustic pulses
1,CCC(C)(C)C(=O)O[C@H]1C[C@@H](C)C=C2C=C[C@H](C)[C@H](CC[C@@H]3C[C@@H](O)CC(=O)O3)[C@H]21 [Simvastatin],3.9
2,COc1cccc2c1C(=O)c1c(O)c3c(c(O)c1C2=O)C[C@@](O)(C(=O)CO)C[C@@H]3O[C@H]1C[C@H](N)[C@H](O)[C@H](C)O1 [Doxorubicin hydrochloride],3.62
3,C[C@@H]1C[C@H]2[C@@H]3CCC4=CC(=O)C=C[C@]4(C)[C@@]3(F)[C@@H](O)C[C@]2(C)[C@@]1(O)C(=O)CO [Dexamethasone],-1.79
4,OC(c1cc(C(F)(F)F)nc2c(C(F)(F)F)cccc12)C1CCCCN1 (stereo not given) [Mefloquine hydrochloride],-13.3
5,CCC(=O)O[C@]1(C(=O)SCF)[C@H](C)C[C@H]2[C@@H]3C[C@H](F)C4=CC(=O)C=C[C@]4(C)[C@@]3(F)[C@@H](O)C[C@@]21C [Fluticasone propionate],-3.1
6,CC(C)n1c(/C=C/C(O)CC(O)CC(=O)O)c(-c2ccc(F)cc2)c2ccccc21 (stereo not given) [Fluvastatin sodium],1.71
7,CN(CCOc1ccc(CC2SC(=O)NC2=O)cc1)c1ccccn1 (stereo not given) [Rosiglitazone],-1.12
8,CC[C@H](C)C(=O)O[C@H]1C[C@@H](C)C=C2C=C[C@H](C)[C@H](CC[C@@H]3C[C@@H](O)CC(=O)O3)[C@H]21 [Lovastatin],-0.839
9,NC(=O)c1ncn([C@@H]2O[C@H](CO)[C@@H](O)[C@H]2O)n1 [Ribavirin],1.75
10,C/C(O)=C(\C#N)C(=O)Nc1ccc(C(F)(F)F)cc1 [Teriflunomide],-4.42
11,CN[C@H]1CC[C@@H](c2ccc(Cl)c(Cl)c2)c2ccccc21 [Sertraline hydrochloride],1.74
12,Cc1cccc(C)c1OCC(C)N (stereo not given) [Mexiletine hydrochloride],0.873
13,C=C1[C@H](CO)[C@@H](O)C[C@@H]1n1cnc2c(=O)[nH]c(N)nc21 [Entecavir],3.11
14,CC(=O)O[C@]1(C(C)=O)CC[C@H]2[C@@H]3C=C(C)C4=CC(=O)CC[C@]4(C)[C@H]3CC[C@@]21C [Megestrol Acetate],-15.1
15,COC(c1ccccc1)(c1ccccc1)[C@H](Oc1nc(C)cc(C)n1)C(=O)O [Ambrisentan],5.96
16,Clc1ccc2nsnc2c1NC1=NCCN1 [Tizanidine hydrochloride],-1.69
17,CN/C(=N\CCSCc1nc[nH]c1C)NC#N [Cimetidine],7.14
18,C[C@H]1C[C@@H]2[C@H]([C@@H](O)C[C@@]3(C)[C@H]2CC[C@]3(O)C(=O)CO)[C@@]2(C)C=CC(=O)C=C12 [Methylprednisolone],-0.0848
19,CN1CC[C@@H](NC(=O)Nc2ccc(C#N)cc2)C[C@@H]1c1nc2ccccc2[nH]1,-5.85
20,COc1cc([C@@H]2c3cc4c(cc3[C@@H](O[C@@H]3O[C@@H]5CO[C@@H](C)O[C@H]5[C@H](O)[C@H]3O)[C@H]3COC(=O)[C@H]23)OCO4)cc(OC)c1O [Etoposide],-1.98
